An excerpt weighted towards active compounds, which were near 19% of everything screened.
DT40 TDP1 no CPT = qHTS for Inhibitors of human tyrosyl-DNA phosphodiesterase 1 (TDP1): qHTS in cells in absence of CPT | AID 686978, 2013 | Potency, µM (series often up to 46.2 µM), inactives show top-dose activity change, negative = growth inhibition, hits mostly inhibitors | 420,000 tested, 15% active | DT40 Tdp1-/- hTDP1 cells, no CPT, ATP luminescence, 48 h; further: potency means the concentration at half of the fitted maximal effect; nearly all actives have a fitted effect of over 55% in size
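Chicken DT40 Tdp1-/- cells complemented with human TDP1, screened without camptothecin (DMSO vehicle only), 400 cells/well. Compounds pin-transferred, cells incubated at 37 °C for at least 48 hr. Growth read as ATP-dependent luminescence (CellTiter-Glo, 30 min at RT).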
IL-1B inflam inh = inflammasome signaling inhibition, IL-1 beta readout; THP-1 LPS/ATP IL-1B secretion, AlphaLISA, 16 h; active compounds read low; activity change, % at 57.5 µM; 360,000 tested, 4.7% active; AID 743279; in the data active means activity change below about -50%; inconclusive means mostly about -30% to -49%
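THP-1 cells pretreated 1 hr with compounds (up to 57.5 uM final), then stimulated with LPS (250 ng/mL final) plus ATP (1.25 mM final); secreted IL-1B measured by AlphaLISA after 16 hr, decreased signal indicating inhibition.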
HT1080-NT tox = kills 2HG-producing HT-1080-NT fibrosarcoma cells. HT-1080-NT fibrosarcoma viability, CellTiter-Glo ATP luminescence, 48 h. Potency, µM (top dose mostly 46.1 µM), without a hit: top-dose activity, negative = less viability, hits mostly cytotoxic. 360,000 tested, 1.6% active;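 further: NT is the 2HG producing partner of a matched IDH1 knockdown line; potency means the concentration at half of the fitted maximal effect; 0% = DMSO-treated cells and -100% = media-only wells without cells; nearly all actives have a fitted effect of over 55% in size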
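Fibrosarcoma NT cells, 750 per well in 5% FBS RPMI, were exposed to compound for 48 hours. Viability: CellTiter-Glo luminescence.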
DT40 TDP1 CPT = growth inhibition of DT40 Tdp1-/-;hTDP1 cells with camptothecin (screen for TDP1 inhibitors); chicken DT40 Tdp1-/-;hTDP1 cells + 20 nM CPT, ATP luminescence, 48 h; Potency, µM (highest dose often 46.2 µM), for the others: top-dose activity change, negative = growth inhibition, most hits filed as inhibitors; 420,000 tested, 12% active; AID 686979; further: potency means the concentration at half of the fitted maximal effect; nearly all actives have a fitted effect of over 55% in size
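Chicken DT40 Tdp1-/- cells stably complemented with human TDP1 were seeded at 400 cells/well in medium containing 20 nM camptothecin, exposed to pin-transferred compounds, and grown at 37 °C for at least 48 hr. Viability was read as ATP luminescence.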
ELG1 repair inh = ELG1-dependent DNA repair inhibition | Potency, µM (series often up to 46.1 µM), for the others: top-dose activity change, negative = inhibition, usual class: inhibitors | AID 504467 | HEK293T ELG1-luciferase reporter, luminescence, 16 h; DNA damage induced by 5-fluorouridine | 330,000 tested, 2.3% active; further: potency means the concentration at half of the fitted maximal effect; nearly all actives have a fitted effect of over 55% in size
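Luminescence from the luciferase reporter, measured 30 min after ONE-Glo reagent at room temperature, was the read-out. Beforehand, 2,000 cells per well were exposed for 16 hr at 37 °C to 5-fluorouridine together with compound or vehicle.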
HT1080 IDH1KD tx = toxicity to HT-1080 IDH1 knockdown cells (counter line). HT-1080 IDH1 knockdown viability, ATP luminescence, 48 h. Potency, µM (series often up to 46.1 µM), inactives show at the top dose activity, negative = toxicity, usual class: cytotoxic. 360,000 tested, 2% active;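 further: potency means the concentration at half of the fitted maximal effect; 0% = DMSO wells and -100% = cell-free medium wells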
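Knockdown cells (IDH1KD HT-1080) received compounds 2 h after plating at 750 cells/well and were kept 48 h at 37 °C in 5% FBS RPMI. A CellTiter-Glo luminescence read gave % activity for curve fitting.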
Numbers without * were called inactive; ? = inconclusive; · = no result given; [ ] = dose if it differs, or a comment. Unless noted, the call rests on the fitted dose curve; in most records, active means well fitted curve in the direction sought with a large enough effect; inconclusive means small, poorly fitted or top-dose-only effect, or another doubt; inactive means no such curve, though single readings can be large; an effect the other way counts as inactive or inconclusive. Unless noted, on the % scale 0 is the no-effect control and ±100 the full control effect.

SMILES	DT40 TDP1 no CPT	IL-1B inflam inh	HT1080-NT tox	DT40 TDP1 CPT	ELG1 repair inh	HT1080 IDH1KD tx
CN(C)CC(C(=O)Cc1ccccc1)c1ccccc1 (configuration not stated)	0.65µM*	-96*	16µM*	0.92µM*	·	8.2µM*
C=CCn1c(O)c(C(C)=Nc2ccc(C(=O)O)cc2)c(=O)[nH]c1=O	2%	21	-14%	10%	0%	11%
O=C(O)C1C2CC3CC(C2)CC1(n1ncc(N2CCC4(CC2)OCCO4)c(Cl)c1=O)C3 (configuration not stated)	-1%	-6	27%	0%	?	20%
Cc1cc2c(s1)Nc1ccccc1N=C2N1CCN(C)CC1	?	-18	-2%	?	·	8%
Cc1ccc(-c2cn3c(=S)[nH]nc3s2)cc1	?	13	-3%	-27%	9%	3%
CCN1CCN(S(=O)(=O)c2ccc(Cl)c(C(=O)Nc3ccc(C(=O)N(CC)CC)cc3)c2)CC1	?	13	27%	15µM*	?	-11%
CC1COC2N=C(N[N+](=O)[O-])NC2O1 (configuration not stated)	?	1	20%	-6%	-18%	18%
CCN(CC(=O)Nc1ccc(NC(C)=O)cc1)C(=O)CSC(c1ccccc1)c1ccccc1	-26%	?	-9%	?	?	-10%
N#CC(c1cccnc1)N1CCOCC1 (configuration not stated)	11%	18	2%	-4%	6%	6%
CC(C)(c1ccc(OCC2CO2)cc1)c1ccc(OCC2CO2)cc1 (configuration not stated)	6.5µM*	·	·	6.5µM*	·	·
O=C(CSc1nc2ccccc2c(=O)n1-c1ccccc1)Nc1ccc2c(c1)CCC2	21µM*	43	-2%	?	·	0%
COC(=O)c1cn(C(=O)c2cccc3ccccc23)c2ccccc12	9.2µM*	71	12µM*	8.2µM*	-30%	13µM*
CC[C@H]1C2CC3[C@@H]4N(C)c5ccccc5[C@]45C[C@@H](C2[C@H]5O)N3[C@@H]1O (some centres not stated)	-7%	·	·	-2%	·	·
C[C@@H]1CN(CCCn2c3ccccc3c3ccccc32)C[C@H](C)N1	8.4µM*	·	·	7.5µM*	·	·
O/N=C/c1c[nH]c2ccccc12	-16%	-1	1%	20%	-11%	-2%
Nc1ccc(N)cc1	-17%	·	·	-22%	·	·
CCC1C2CC3C4N(C)c5ccccc5[C@]45CC(C2C5O)N3C1O (some centres not stated)	0.37µM*	·	·	0.46µM*	·	·
Nc1nnc(Sc2ncccc2[N+](=O)[O-])s1	16µM*	-29	15%	?	-15%	12%
CN1C(=O)C(=Cc2coc3ccccc3c2=O)C(=O)N(C)C1=O	23µM*	-7	4%	?	10%	10%
COc1ccc(OC)c(CC(C)N)c1 (configuration not stated)	-16%[92.5 µM]	·	·	-19%[92.5 µM]	·	·
CN1CCC2(CC1)CCN(C(=O)Oc1ccccc1)CC2	-11%	·	·	5%	·	·
COC(=O)c1cccc(NC(=O)N2C[C@H]3C[C@@H](C2)c2cccc(=O)n2C3)c1	7%	19	9%	-12%	-3%	12%
O=c1c2ccccc2nc(-c2ccco2)n1-c1ccccc1	?	-11	13%	?	?	12%
COc1ccccc1-n1c(-c2cccs2)nc2ccccc2c1=O	13µM*	63	0%	15µM*	-13%	6%
CCCNC(=O)N1[C@H]2CC[C@@H]1C(C(=O)OC)=C(c1ccc(OC(F)(F)F)cc1)C2	15µM*	4	-6%	?	2%	2%
SMILES	DT40 TDP1 no CPT	IL-1B inflam inh	HT1080-NT tox	DT40 TDP1 CPT	ELG1 repair inh	HT1080 IDH1KD tx
Cc1ccc(S(=O)(=O)c2nnn3c2nc(N2CCC(C(N)=O)CC2)c2cc(Cl)ccc23)cc1C	5.2µM*	·	·	21µM*	·	·
COc1cccc(CCNCc2ccc(SC)cc2)c1	?	-65*	-19%	-26%	4%	-14%
O=C(OCc1cc(=O)n2nc(C3CC3)sc2n1)c1ccc(NC(=O)c2ccccc2Cl)cc1	7.3µM*	·	·	?	·	·
O=C1C(Cc2cnc[nH]2)NC(=S)N1c1ccccc1 (configuration not stated)	26%	7	7%	38%	1%	8%
C=CCN1CCc2cccc3c2C1Cc1ccc(O)c(O)c1-3 (configuration not stated)	5.2µM*	·	·	13µM*	·	·
COc1ccc(-c2oc(=O)n(C)c2-c2ccc(OC)cc2)cc1	-2%	?	-2%	5%	?	-6%
COc1cccc(OP(=O)(Nc2ccccc2)Oc2cccc(OC)c2)c1	-24%	?	-30%	?	?	-11%
O=[N+]([O-])c1cc(C(F)(F)F)c(Cl)c([N+](=O)[O-])c1Nc1ncc(C(F)(F)F)cc1Cl	0.025µM*	·	·	0.1µM*	·	·
CC1CCC(NC(=O)CN2CCN(S(=O)(=O)c3ccc(Br)s3)CC2)CC1 (configuration not stated)	16µM*	-4	-6%	16µM*	·	-10%
Cc1ccc(CN(Cc2ccccc2)C(=S)NCC(=O)N2CCC3(CC2)OCCO3)o1	?	4	3%	?	-14%	-1%
Cc1nc(-c2ccc(-c3ccc(C(=O)N4CCc5cc6c(cc54)C4(CCN(C)CC4)CO6)cc3)c(C)c2)no1	6µM*	·	·	7.5µM*	·	·
Cc1cc(C(=O)NP(=O)(N2CCOCC2)N2CCOCC2)c(C)n1C1CC1	-3%	13	-2%	1%	11%	3%

Source: PubChem BioAssay
